In all, about 2,100 compounds went through this assay and about 650 (31%) were called active. Not shown: some 16% with an inconclusive outcome. The call rests on the fitted dose curve; in most records, active means well fitted inhibition curve with a large enough effect; inconclusive means small, poorly fitted or top-dose-only effect; inactive means flat fitted curve, though single readings scatter. The list shows a part of the results.
test: qHTS for inhibitors of Vif-A3G interactions: Cherry picks; conditions: HeLa A3G-eYFP + Vif (tagged APOBEC3G with the HIV-1 protein that degrades it), 24 h; Potency: eYFP fluorescence increase; series mostly up to 36.9 µM; further: nearly all actives have a fitted effect of over 80% in size
Procedure, shortened: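 HeLa cells stably expressing A3G-eYFP and Vif, cultured overnight then exposed to compounds at several concentrations for 24 hours at 37 C, 5% CO2; cellular yellow fluorescence (488 nm ex, 500-530 nm em) imaged on Acumen, MG132 positive control.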
Potency means the concentration at half of the fitted maximal effect.

Potency, active:
COc1ccccc1OCC(=O)N/N=C/C=C/c1ccc([N+](=O)[O-])o1 16.4 µM
Cc1cc(NC(=O)c2ccco2)cc(-c2nc3cc(Cl)ccc3o2)c1O 18.4 µM
CCOc1ccc(N(C)c2ccc(/C=C3/SC(=S)NC3=O)cc2)cc1 17.7 µM
Cn1cccc1/C=C1\SC(=O)N(c2ccc(O)cc2)C1=O 20.6 µM
CCOC(=O)C1=C(Cc2ccc(Cl)cc2)C(=O)c2ccccc2C1=O 16.4 µM
COc1cc(N(C)C)c(OC)cc1/C=C/c1ccnc2ccccc12 20.6 µM
COc1cc(/C=C(\C#N)c2nc3ccccc3[nH]2)ccc1O 5.8 µM
CN(C)c1ccc(/C=C/c2ccnc3ccc(-c4ccccc4)cc23)cc1 18.4 µM
Cc1[nH]c2ccccc2c1/C=C/c1cc[n+](C)cc1 4.44 µM
CCCCN(CCCC)c1ccc(/C=C/c2ccnc3ccccc23)cc1 16.4 µM
Cc1ccc(N=C2NC(=O)/C(=C/c3cn(C)c4ccccc34)S2)cc1C 17.7 µM
Cc1ccc2nc(SCC(=O)Nc3ccc4sc(C)nc4c3)c(C#N)cc2c1 18.4 µM
OCC[n+]1ccc(/C=C/c2c[nH]c3ccccc23)cc1 10.3 µM
CCCN1CCc2c(sc(NC(=O)c3ccc(S(=O)(=O)N(C)c4ccccc4)cc3)c2C(N)=O)C1 16.4 µM
CN(/N=C/c1ccc(-c2ccc([N+](=O)[O-])cc2)o1)c1ccccc1 1.64 µM
COc1ccc(C(=O)c2sc3nc(-c4ccc(C)cc4)cc(C(F)(F)F)c3c2N)cc1 2.06 µM
C#CCSc1nc(-c2cccs2)ccc1C#N 8.2 µM
Cc1cc([N+](=O)[O-])ccc1-c1ccc(/C=N/NC(=O)c2ccc(Br)o2)o1 16.4 µM
Cc1cc(C)c2nc(SCC(=O)N3CC(=O)Nc4ccccc43)c(C#N)cc2c1 12.5 µM
CC(=O)Nc1sc(C)c(C)c1C(=O)OCC(=O)Nc1ccccc1 20.6 µM
COc1ccc(N=Cc2c(O)c3ccccc3n2C(C)=O)cc1 18.4 µM
CC(C)(C)c1ccc(C(=O)C[n+]2cccc3cc(Cl)ccc32)cc1 20.6 µM
N#CC(C(=O)NCc1ccccc1)c1nc2ccccc2nc1N1CCCC1 (configuration not stated) 18.4 µM
Cc1ccc(NC(=O)/C=C/c2ccc([N+](=O)[O-])s2)cc1 7.31 µM
CCN(CC)c1ccc2cc(C(N)=O)c(=N)oc2c1 23.1 µM
Cn1c(/C=C/c2ccc([N+](=O)[O-])o2)nc2ccccc2c1=O 18.4 µM
COc1ccc(-c2ccc3c(c2)S(=O)(=O)c2cccc(C(=O)NCc4cccc(OC(F)(F)F)c4)c2C3=O)cc1OC 10.3 µM
N#CCc1ccc(NC(=O)/C=C/c2ccc([N+](=O)[O-])o2)cc1 8.2 µM
COc1ccccc1NS(=O)(=O)c1cc([N+](=O)[O-])ccc1N/N=C/c1sc(N2CCOCC2)nc1-c1ccccc1 2.06 µM
CCOc1cc(/C=C2/SC(=S)N(CC3CCCO3)C2=O)ccc1O (configuration not stated) 20.6 µM
C[C@]12CCC[C@H](O1)c1c(cc3c(c1O)C(=O)c1c(O)cc(O)cc1C3=O)O2 13 µM

Potency, inactive:
Cc1ccccc1C1CC(c2cccs2)=NN1S(C)(=O)=O (configuration not stated)
O=C1/C(=C/c2ccccc2)CN(C(=O)CCN2CCOCC2)C/C1=C\c1ccccc1
Cc1cc(C)n(-c2nc3c(c(=O)[nH]c(=O)n3C)n2CC(O)COc2ccc(Cl)cc2Cl)n1 (configuration not stated)
Cn1c(=S)c2[nH]c(SCCN3CCCC3)nc2n(C)c1=O
Cc1ccc2nc(NC(=O)CN(C)S(=O)(=O)c3cccc4nsnc34)sc2c1
C=CCn1c(SCc2c(C)noc2C)nc2cc(C(=O)O)ccc2c1=O
Cc1ccc(S(=O)(=O)Nc2cc(-c3nn(C)c(=O)c4ccccc34)ccc2N2CCOCC2)cc1
Cc1ccc(C)c(Cn2c(=O)n(CCCC(=O)NCc3ccco3)c(=O)c3sccc32)c1
CCn1c(SCC(=O)N/N=C/c2ccc(C)s2)nc2ccccc21
CC(=O)Nc1cccc(-c2cc(NC=O)c3ncc(-c4ccc(F)c(Cl)c4)n3c2)c1
COc1cc(C2c3cc4c(cc3C(OC3OC5COC(c6cccs6)OC5C(O)C3O)C3COC(=O)C23)OCO4)cc(OC)c1O (configuration not stated)
Cc1csc(NC(=O)CCC(=O)N(CC(=O)NC2CCCC2)Cc2ccccc2)n1
Cc1cc(C)nc(-n2nc(C)cc2NC(=O)c2ccc(F)cc2F)n1
c1cncc(-c2nc(NCc3cccs3)c3ccccc3n2)c1
CCC(=C/c1sc2ccc3ccccc3c2[n+]1C)/C=C1\Sc2ccc3ccccc3c2N1C
Cn1cccc1/C=C1\SC(=Nc2ccccc2)NC1=O
O=S(=O)(Nc1ccc(C(O)(C(F)(F)F)C(F)(F)F)cc1)c1ccc(Cl)c2nonc12
CCCN(C(=O)CSc1n[nH]c(-c2ccc(OC)cc2)n1)c1c(N)n(Cc2ccccc2)c(=O)[nH]c1=O
Clc1ccc2c(c1)C(C1=NCCN1)c1ccccc1CS2 (configuration not stated)
CCOc1ccc(S(=O)(=O)N(CC(=O)N/N=C/c2ccc(-c3ccc([N+](=O)[O-])cc3)o2)c2ccccc2)cc1
COCCCNC(=S)N/N=C/c1cccc(OC)c1O
O=S(=O)(Nc1cc(Sc2ncn[nH]2)c(O)c2ccccc12)c1ccccc1
N#CC1=C(N)Oc2cc(N)ccc2C1c1ccccc1F (configuration not stated)
COc1ccccc1-c1cc(C(=O)NN)[nH]n1
COc1ccccc1NC(=O)Cc1ccc(-c2ccccc2)cc1
O=C(NCc1cccs1)C1CCN(c2ccc(S(=O)(=O)N3CCOCC3)cc2Cl)CC1
Cc1cc(C)cc(NC(=S)NC(=O)C2CC2)c1
COc1cc(C2Sc3ccccc3NC3=C2C(=O)OC3)cc(OC)c1OC (configuration not stated)
COc1ccc(S(=O)(=O)Nc2cccc(-c3ccc4nncn4n3)c2)cc1F
CCn1c2ccccc2c2cc(NC(=O)CNCc3ccccc3OC)ccc21
Cc1ccc(C(=O)c2cc([N+](=O)[O-])ccc2N2CCOCC2)cc1C
Cc1cc(NC(=O)COC(=O)c2ccc(S(=O)(=O)N3CCCc4ccccc43)cc2)no1
CN(C)c1ccc(/C=C/c2ccnc3ccccc23)cc1N
CC1CCN(C(=O)C(C)Sc2nc(-c3ccccc3)cc(C(F)(F)F)n2)CC1 (configuration not stated)
COc1ccc(NC(=O)c2c(Cl)n(C)c3ccccc23)cc1
O=[N+]([O-])/C=C\c1ccc(N2CCCC2)c(F)c1
CCOC(=O)C1CCCN(C(=O)c2ccc3nc(-c4cccc(OC)c4)oc3c2)C1 (configuration not stated)
CC(CC(=O)Nc1ccc2c(c1)c(=O)n(C)n2Cc1ccc(F)cc1)c1ccccc1 (configuration not stated)
CC(=O)Nc1ccc(-c2ccnc3c2CC(C(=O)NCc2ccccc2)O3)cc1 (configuration not stated)
Cc1c(C(=O)C(=O)N2CC=C(c3ccccc3)CC2)c2ccccc2n1C
Cc1ccccc1NC(=O)c1sc2nc3c(c(-c4ccco4)c2c1N)CCC3
COc1ccc(-n2nnnc2-c2cccc(OC)c2)cc1
N#CC1=C(N)Oc2ccc3ccc(O)cc3c2C1c1ccsc1 (configuration not stated)
Cc1c(C(=O)Nc2cccnc2)oc2ccc(Br)cc12
Cc1ccc(-c2cc(C(=O)N/N=C/c3c[nH]c4ccccc34)[nH]n2)cc1
O=C(O)c1ccccc1/C=N/Nc1ccc(S(=O)(=O)N2CCOCC2)cc1[N+](=O)[O-]
O=C(c1ccc(CS(=O)c2ccccc2Cl)o1)N1CCN(c2ccccc2F)CC1 (configuration not stated)
Cc1ccc(-c2cc(NC=O)c3ncc(-c4cnn(C)c4)n3c2)cc1
COc1ccc(OC)c(Nc2nc(-c3ccncc3)nc3ccccc23)c1
COc1cc(C=C2C(=O)c3ccccc3C2=O)cc(OC)c1OC
Cc1ccc2nc(-c3ccccn3)c(Nc3ccccc3C)n2c1
ClCC1NCC(c2ccccc2Cl)c2c1[nH]c1ccccc21 (configuration not stated)
CC(=O)Nc1ccc(-c2ccnc3c2CC(C)(C(=O)NCc2ccco2)O3)cc1 (configuration not stated)
NC(=O)c1ccc(NC(=O)C#Cc2ccccc2)cc1
COc1cccc(N2CC(O)=C(c3nc4ccccc4c(=O)[nH]3)C2=N)c1
COc1ccc(C)cc1NCc1cc(=O)oc2cc(-c3ccccc3)c(O)cc12
CCN(CC)c1ccc(NC(=O)c2cccc(F)c2)c(C)c1
C[n+]1ccc(/C=C/c2cc[n+](C)c3ccccc23)c2ccccc21
COc1cc(C(=O)NCCOc2cc(C)cc(C)c2)c(Br)c(OC)c1OC
COc1ccccc1-c1c(C#N)c(N)nc2c1CCc1ccccc1-2
COc1cc2c(cc1OC)C(C)N(C(=O)c1cc(Cl)nc(Cl)c1)CC2 (configuration not stated)
CNc1cncc(-c2cc(C)c(O)c(C)c2)n1
CCc1ccc2c(c1)NC(=O)C2(C)Cc1ccccc1Cl (configuration not stated)
O=C(NC12CC3CC(CC(C3)C1)C2)c1ccc([N+](=O)[O-])o1
O=C1NC(=Nc2ccc(O)cc2)S/C1=C/c1ccco1
O=C(O)CSc1cc(NS(=O)(=O)c2cccc([N+](=O)[O-])c2)c2ccccc2c1O
